Assay [1] is described as follows: HepG2 liver cancer cell viability effects, profiling panel, resazurin fluorescence, 24 h, PK04 Diversity Set (AID 1172). Note: test concentration not given here. The settings on record: higher = more signal. (Resazurin is reduced to fluorescent resorufin, in cell work by metabolically active cells.)
The nature of assay [2]: basal S. cerevisiae growth modulation, no modifier, primary screen, OD600, strain BY4716, 24 h, basal condition (AID 1173). The settings on record: OD600, 24 h, higher = more signal, called active from +8 up or from −8 down.
The nature of assay [3]: MM1S myeloma cell viability, profiling panel, resazurin fluorescence, basal, 24 h, PK04 Diversity Set (AID 1174).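 Note: MM1S multiple myeloma cell line; test concentration not given here.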 The following applies: higher = more signal, called active from +8 up or from −8 down.
The target in assay [4] is Dihydroorotate dehydrogenase (quinone), mitochondrial (Plasmodium falciparum (isolate 3D7)) (UniProt Q08210). Description: PfDHODH enzyme inhibitors, primary screen, biochemical, C-terminal His tag, absorbance 600 nm (AID 1175).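 Note: recombinant parasite enzyme with a five histidine tag at its C terminus; test concentration not given here.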 The following applies: DCIP absorbance 600 nm, higher = more signal, called active from +8 up or from −8 down.
Sequence of Dihydroorotate dehydrogenase (quinone), mitochondrial (Plasmodium falciparum (isolate 3D7)) (Q08210 whole entry, looked up): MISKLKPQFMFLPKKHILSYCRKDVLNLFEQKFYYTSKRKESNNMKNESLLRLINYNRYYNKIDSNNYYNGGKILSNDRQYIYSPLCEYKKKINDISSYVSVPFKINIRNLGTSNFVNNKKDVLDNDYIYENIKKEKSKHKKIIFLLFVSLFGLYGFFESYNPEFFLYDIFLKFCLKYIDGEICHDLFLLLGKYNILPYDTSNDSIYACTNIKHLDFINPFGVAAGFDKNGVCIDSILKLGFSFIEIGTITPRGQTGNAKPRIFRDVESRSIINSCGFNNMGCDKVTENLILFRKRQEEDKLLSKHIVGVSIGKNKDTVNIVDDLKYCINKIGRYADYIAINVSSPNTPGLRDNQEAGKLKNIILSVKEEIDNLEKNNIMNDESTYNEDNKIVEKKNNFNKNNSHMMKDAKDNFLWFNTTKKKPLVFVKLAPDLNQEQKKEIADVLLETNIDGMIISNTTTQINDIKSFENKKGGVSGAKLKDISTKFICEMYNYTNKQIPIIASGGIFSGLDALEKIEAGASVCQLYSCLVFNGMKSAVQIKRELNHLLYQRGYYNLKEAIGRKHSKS
Assay [5] can be described thus: P. aeruginosa biofilm formation inhibitors, primary screen, strain PAO1, LB-PBS medium, absorbance 600 nm (AID 1176). Note: test concentration not given here. The settings on record: P. aeruginosa PAO1 growth/biofilm, A600, 12 h; higher = more signal.
Assay [6] can be described thus: S. cerevisiae RM11-1a growth modifiers, primary screen, strain RM11-1a, OD600, basal, 24 h (AID 1177).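 Note: cultures grown under basal conditions with no added stressor; test concentration not given here.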 The settings on record: OD600, 24 h, higher = more signal, called active from +8 up or from −8 down.
Assay [7] is described as follows: E. coli acrAB mutant growth effects, primary screen, E. coli filamentation inducers, strain DRC39, OD650, 24 h (AID 1178).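 Note: growth measured as culture turbidity by optical density at 650 nm; test concentration not given here.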 The following applies: higher = more signal, called active from +8 up or from −8 down.
Assay [8] can be described thus: E. coli acrAB mutant growth effects, primary screen, E. coli filamentation inducers, strain DRC39, OD650, 48 h (AID 1179).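 Note: screen aims at cell division blockers that make cells filament.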 The settings on record: E. coli DRC39 delta-acrAB growth, higher = more signal, called active from +8 up or from −8 down.
A short description of assay [9]: RPMI8226 myeloma cell viability, profiling panel, resazurin fluorescence, basal, 24 h, PK04 Diversity Set (AID 1180).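 Note: RPMI8826 multiple myeloma cell line at 5000 cells per well; test concentration not given here.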 The settings on record: higher = more signal.
Assay [10] addresses E3 ubiquitin-protein ligase XIAP (Homo sapiens) (UniProt P98170). Description: XIAP binders, primary screen, biophysical, small-molecule microarray, fluorescence 635 nm (AID 1181).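 Note: score merges 667 nm emission and signal to noise over triplicate slides.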 The settings on record: small-molecule microarray binding, higher = more signal.

Active and inactive are the calls of the source. Unless noted, the rule behind the calls is not given here.

Sequence of E3 ubiquitin-protein ligase XIAP (Homo sapiens) (P98170 whole entry, looked up): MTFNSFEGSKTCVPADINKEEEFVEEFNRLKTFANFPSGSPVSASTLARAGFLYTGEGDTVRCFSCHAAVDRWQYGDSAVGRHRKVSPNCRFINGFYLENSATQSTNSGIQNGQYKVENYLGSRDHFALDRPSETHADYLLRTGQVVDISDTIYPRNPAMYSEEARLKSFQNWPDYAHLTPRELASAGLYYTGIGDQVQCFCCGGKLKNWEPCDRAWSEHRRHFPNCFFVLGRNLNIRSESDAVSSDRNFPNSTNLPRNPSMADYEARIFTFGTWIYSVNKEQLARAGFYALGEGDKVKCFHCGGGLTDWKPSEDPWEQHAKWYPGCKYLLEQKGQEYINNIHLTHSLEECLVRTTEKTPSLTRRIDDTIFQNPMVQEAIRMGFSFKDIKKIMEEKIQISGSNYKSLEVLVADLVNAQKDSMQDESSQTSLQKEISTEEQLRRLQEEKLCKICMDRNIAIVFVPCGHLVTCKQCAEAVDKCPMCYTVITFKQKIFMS

With `CC(=O)NCCCC[C@@H]1NC(=O)[C@@H]2C[C@H](C(=O)NCCCCCCNC(=O)CS)[C@H](c3cccc(OCCO)c3)N2C1=O`, the z-score in [1] was -0.396; in [2], 0.174 (inactive); in assay [3], -0.449 (inactive); in [5] it was 0.752 (inactive); in assay [6], -0.407 (inactive); in [7], 0.293 (inactive). Moreover, the z-score is 0.367 (inactive) in assay [8] and -1.05 in assay [9]. Further, the composite z-score is -0.424 (inactive) in assay [4] and -0.0791 in [10].
On to `COCCOC(=O)N1C(=O)[C@@]2(c3cc(C#CC4=CCCCC4)ccc31)[C@H](C(=O)Nc1nc3ccccc3s1)[C@H]1C(=O)O[C@H](c3ccccc3)[C@H](c3ccccc3)N1[C@@H]2c1ccc(OCCO)cc1`, for which the z-score is 0.366 in assay [1]; 1.05 (inactive) in assay [2]; 0.295 (inactive) in assay [3]; 4.33 (inactive) in [5]; 2.51 (inactive) in [6]; -1.26 (inactive) in assay [7]. Moreover, the z-score in [8] is -2.09 (inactive); in assay [9] it was -0.0984. Also, the composite z-score in assay [4] is 0.0498 (inactive); in [10], -0.106.
Regarding `CCCCc1cn(C[C@H](Cc2ccccc2)NC(=O)N[C@H](CO)CCc2oc(C(C)=O)c(C(=O)OC)c2C(=O)OC)nn1`, the z-score in [1] was -0.013; in assay [2], -2.38 (inactive); in [3], 0.465 (inactive); in assay [5], -0.44 (inactive); in assay [6] it was -0.728 (inactive); in [7], 0.916 (inactive). Moreover, the z-score in assay [8] is 0.646 (inactive); in [9], -0.185. Also, the composite z-score in assay [4] is -2.83 (inactive); in assay [10], 0.276.
In the case of `CN1C(=O)C2C=CC(C(O)C3CC=CCC3)N(NC(=O)OC(C)(C)C)C2C1=O` (stereo not given), the z-score is -1.53 in [1]; -0.0428 (inactive) in assay [2]; -0.784 (inactive) in [3]; 0.503 (inactive) in assay [5]; -0.0874 (inactive) in assay [6]; -0.791 (inactive) in [7]. Moreover, the z-score in [8] was -0.688 (inactive); in assay [9] it was -1. Also, the composite z-score in [4] is 0.123 (inactive); in assay [10], 0.579.
As to `C=CC[C@]1(C(=O)N2CCCCC2)N=C(c2ccc(OCCCO)cc2)O[C@H]1c1ccccc1`, the z-score in assay [1] was 1.77; in assay [2], -2.06 (inactive); in assay [3], 0.91 (inactive); in assay [5], -0.481 (inactive); in assay [6] it was 0.646 (inactive); in assay [7], 0.825 (inactive). For the same compound, the figures for the z-score in assay [8] and in assay [9] were -0.189 (inactive) and 1.93, respectively. Further, the composite z-score was -0.309 (inactive) in [4] and -0.0563 in [10].
Turning to `[N-]=[N+]=Nc1ccccc1[C@H]1OC(c2ccc(OCCCO)cc2)=N[C@@]1(Cc1ccccc1)C(=O)O`, the z-score in assay [1] was 0.615; in [2], -0.967 (inactive); in assay [3], -0.149 (inactive); in assay [5], 0.631 (inactive); in assay [6] it was 0.222 (inactive); in [7], 0.451 (inactive). Also, the z-score was 0.534 (inactive) in [8] and -0.434 in assay [9]. Also, the composite z-score in assay [4] was 1.12 (inactive); in [10], 0.0735.
For `COc1ccc(C(O)C2C=CC3C(=O)N(C)C(=O)C3N2N2CCCCC2)c2ccccc12` (stereo not given), the z-score in assay [1] is -1.2; in [2], -1.78 (inactive); in assay [3], -1.64 (inactive); in assay [5], 0.503 (inactive); in assay [6], 0.806 (inactive); in [7] it was -0.413 (inactive). Also, the figures for the z-score in assay [8] and in [9] were -0.68 (inactive) and -1.71, respectively. In addition, the figures for the composite z-score in assay [4] and in assay [10] were 0.238 (inactive) and -0.202, respectively.
In the case of `C=CCC(OC(C)=O)[C@@H]1[C@@H](N(Cc2ccc(-c3ccccc3)cc2)C(=O)Cc2ccc(F)cc2)c2cc(OCCCO)ccc2N1C(=O)c1ccc(-c2ccccc2)cc1` (stereo not given in full), the z-score in assay [1] is 1.27; in [2], -1.65 (inactive); in assay [3], 1.4 (inactive); in assay [5] it was -0.124 (inactive); in assay [6], -1.34 (inactive); in [7], 0.904 (inactive). Moreover, the results for the z-score in assay [8] and in assay [9] were 1.6 (inactive) and 1.48, respectively. Also, the composite z-score is -1.46 (inactive) in [4] and -0.296 in [10].
In the case of `CN1C(=O)[C@]2(Cc3ccccc3)N=C(c3ccc(OCCCO)cc3)O[C@@H]2c2ccccc21`, the z-score in assay [1] is -0.635; in assay [2], -1.79 (inactive); in assay [3], -2.57 (inactive); in assay [5], 0.814 (inactive); in assay [6] it was 1.13 (inactive); in assay [7], 0.757 (inactive). Besides, the z-score is 0.0422 (inactive) in assay [8] and -2.41 in assay [9]. For the same compound, the composite z-score is 0.539 (inactive) in assay [4] and 0.0617 in [10].
In the case of `CN1C(=O)C2C=CC(C(O)c3ccccc3)N(Nc3ccccc3)C2C1=O` (stereo not given), the z-score in [1] is -1.05; in [2], -0.506 (inactive); in assay [3] it was -1.83 (inactive); in assay [5], 1.67 (inactive); in assay [6] it was 0.166 (inactive); in assay [7], -1.17 (inactive). For the same compound, the z-score is -1.29 (inactive) in assay [8] and -1.52 in [9]. In addition, the composite z-score in assay [4] was 0.0323 (inactive); in [10] it was 0.0651.
In the case of `O=C1OCC=C[C@H]2OC34C=CCN(CCN5CCOCC5)C(=O)[C@H]3N(CCCO)C(=O)[C@@H]4[C@@H]12` (stereo not given in full), the z-score in assay [1] was -0.31; in [2], -0.187 (inactive); in [3], -1.4 (inactive); in [5], -0.385 (inactive); in assay [6] it was 0.451 (inactive); in assay [7], -0.514 (inactive). The z-score was -1.15 (inactive) in [8] and -0.0279 in assay [9]. For the same compound, the composite z-score in assay [4] is -0.283 (inactive); in [10], 0.0222.
As to `C=CC[C@@]1(C(N)=O)N=C(c2ccc(OCCCO)cc2)O[C@@H]1c1ccccc1CN=[N+]=[N-]`, the z-score in assay [1] is 0.165; in [2] it was -0.935 (inactive); in assay [3], 0.348 (inactive); in assay [5] it was 0.426 (inactive); in assay [6], -0.742 (inactive); in [7], 0.793 (inactive). The z-score in assay [8] is -0.597 (inactive); in [9] it was 0.093. Moreover, the values for the composite z-score in assay [4] and in [10] were -0.0357 (inactive) and -0.201, respectively.
